About 79,000 compounds went through this panel and 15% of them were active in at least one assay; those are over-represented in the sample as a whole. Activity calls are given as the source filed them. No stated cut-off is given here; in the data, active means growth inhibition above about 70%; inactive means the rest.
assay: NCI Yeast Anticancer Drug Screen. Data for the rad50 strain (AID 155);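 further: 0% = growth of vehicle-only cultures of the same strain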; conditions: S. cerevisiae rad50 strain growth inhibition; at 50.0 µM; stronger effect = higher value
Outline: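 Relative growth inhibition (compound vs vehicle) was measured in yeast with a defined repair-gene alteration.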

| Structure (SMILES) | growth inhibition |
| --- | --- |
| CCOC(=O)C(=CNc1cc(C(F)(F)F)ccc1N1CCOCC1)C(=O)OCC | -1.4% (inactive) |
| COCC(=O)c1ccc(C#N)cc1 | 4.35% (inactive) |
| CC(=O)Nc1ccc(O)c([N+](=O)[O-])c1 | 3.1% (inactive) |
| CC1(C)C2CC3C(=CCCC3C(=O)O)C1C2 (stereo not given) | 11.4% (inactive) |
| COc1cc(C(C#N)NNC(=O)c2ccccc2O)ccc1O (stereo not given) | 34.4% (inactive) |
| O=C(On1nnc2ccccc2c1=O)c1ccccc1 | 29.7% (inactive) |
| c1ccc(-c2n[nH]c3c2CCCc2ccccc2-3)cc1 | 4.7% (inactive) |
| O=C1NC(=O)c2c(Br)c(Br)c(Br)c(Br)c21 | -20.6% (inactive) |
| CCOC(=O)/C(F)=C/c1cccc([N+](=O)[O-])c1 | 13.4% (inactive) |
| Nc1cc(Cl)cc2[nH]c(=O)c3cc(Cl)ccc3c12 | 39.8% (inactive) |
| O=C1N=C2SCCCN2C1(c1ccccc1)c1ccccc1 | 4.2% (inactive) |
| COC(=O)Nc1nc2ccc(C3c4c(n[nH]c4C)CC(C)(O)C3C(C)=O)cc2[nH]1 (stereo not given) | 20.4% (inactive) |
| O/N=C1\c2ccccc2-c2cccc(I)c21 | 23.4% (inactive) |
| O=C1C(c2ccccc2)=C(c2ccccc2)C(c2ccc(Sc3ccc(C4=C(c5ccccc5)C(=O)C(c5ccccc5)=C4c4ccccc4)cc3)cc2)=C1c1ccccc1 | 12.9% (inactive) |
| O=C(O)/C=C/C=C/c1ccc(Cl)cc1 | 7.25% (inactive) |
| CSc1ccccc1C(C)(C)O | 24.6% (inactive) |
| CCCNc1ccc2c(c1)C(=O)c1ccccc1-2 | -3.5% (inactive) |
| C/C=C/C1OCC(C)(C)CO1 | -0.8% (inactive) |
| NC(=O)N=P(c1ccccc1)(c1ccccc1)c1ccccc1 | -9.9% (inactive) |
| COCCNC(c1ccccc1)C(O)c1ccccc1 (stereo not given) | 6.4% (inactive) |

| Structure (SMILES) | growth inhibition |
| --- | --- |
| CCOC(=O)N1C(=O)c2ccccc2C1=O | -7.35% (inactive) |
| COc1ccc(/C=C2\N=C(c3ccccc3)OC2=O)c(Br)c1OC(C)=O | -20.1% (inactive) |
| CCCCCCCCCCCCCCC(CCCCCCCCCCCCCC)c1ccccc1 | 38.4% (inactive) |
| Clc1ccc2nc[nH]c2c1 | 10.1% (inactive) |
| [N-]=[N+]=CC(=O)C1OC1c1ccc(Br)cc1 (stereo not given) | 11.8% (inactive) |
| O=C1NC2CCC(NC(=O)N1c1ccccc1)C1=C2C1 | -28.6% (inactive) |
| C=CS(=O)(=O)c1ccc(NC(=O)Nc2ccc(Cl)cc2)cc1 | -0.55% (inactive) |
| O=c1c2ccccc2n2nnc3ccc(NCCNCCO)c1c32 | -15.1% (inactive) |
| CCCCOC(=O)c1ccc(OC(=O)Nc2cccc(Cl)c2)cc1 | 13.2% (inactive) |
| CC(=O)OCC1OC(n2c(Br)nc3c(N)ncnc32)C(O)C1O (stereo not given) | -3.35% (inactive) |
| CC(=O)OC1/C=C(/C)CCC2OC2(C)CC2OC(=O)C3(CC3)C12 (stereo not given) | 0.85% (inactive) |
| NC(c1ccccc1)(c1ccccc1)c1ccccc1 | 20.1% (inactive) |
| Cc1cc(C(C)(C)C)nc(C(C)(C)C)c1 | 13.1% (inactive) |
| COc1ccc(N2C(=O)C3c4[nH]c5cccc(C)c5c4C4CCC(C(C)(C)C)CC4C3C2=O)cc1 (stereo not given) | 8.75% (inactive) |
| CCC(C)C(C(=O)OCCC[N+]1(C)CCCCC1)c1ccccc1 (stereo not given) | 49.9% (inactive) |
| COC(=O)[C@H]1C=C[C@H](OC2OC(COC(C)=O)C(OC(C)=O)C(OC(C)=O)C2OC(C)=O)n2c(=O)n(-c3ccccc3)c(=O)n21 (stereo not given in full) | 8.3% (inactive) |
| Cc1ccc(N2C(=O)CS/C2=C(\C#N)c2nc3ccccc3[nH]2)cc1 | -78.5% (inactive) |
| NC(=O)c1ccc[n+](CC(=O)Nc2ccccc2)c1 | -5.6% (inactive) |
| COc1ccc2c(-c3cc4ccccc4o3)cc(=O)oc2c1 | -6.4% (inactive) |
| CN(C)CCCNC(=O)N/N=C\c1cccc2ccccc12 | -2.9% (inactive) |

assay: NCI Yeast Anticancer Drug Screen. Data for the mec2-1 strain (AID 157); conditions: S. cerevisiae mec2-1 strain, at 50.0 µM, stronger effect = higher value
Outline: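 Mutant yeast (mec2-1) grown with compound; growth inhibition relative to vehicle control reported.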

| Structure (SMILES) | growth inhibition |
| --- | --- |
| CCOC(=O)C(=CNc1cc(C(F)(F)F)ccc1N1CCOCC1)C(=O)OCC | -15.2% (inactive) |
| COCC(=O)c1ccc(C#N)cc1 | -20.2% (inactive) |
| CC(=O)Nc1ccc(O)c([N+](=O)[O-])c1 | 3.3% (inactive) |
| CC1(C)C2CC3C(=CCCC3C(=O)O)C1C2 (stereo not given) | 15.3% (inactive) |
| COc1cc(C(C#N)NNC(=O)c2ccccc2O)ccc1O (stereo not given) | 42.8% (inactive) |
| O=C(On1nnc2ccccc2c1=O)c1ccccc1 | 20.4% (inactive) |
| c1ccc(-c2n[nH]c3c2CCCc2ccccc2-3)cc1 | -9.7% (inactive) |
| O=C1NC(=O)c2c(Br)c(Br)c(Br)c(Br)c21 | -32.9% (inactive) |
| CCOC(=O)/C(F)=C/c1cccc([N+](=O)[O-])c1 | 8.8% (inactive) |
| Nc1cc(Cl)cc2[nH]c(=O)c3cc(Cl)ccc3c12 | 7.25% (inactive) |
| O=C1N=C2SCCCN2C1(c1ccccc1)c1ccccc1 | 21.2% (inactive) |
| COC(=O)Nc1nc2ccc(C3c4c(n[nH]c4C)CC(C)(O)C3C(C)=O)cc2[nH]1 (stereo not given) | 3.85% (inactive) |
| O/N=C1\c2ccccc2-c2cccc(I)c21 | -5.25% (inactive) |
| O=C1C(c2ccccc2)=C(c2ccccc2)C(c2ccc(Sc3ccc(C4=C(c5ccccc5)C(=O)C(c5ccccc5)=C4c4ccccc4)cc3)cc2)=C1c1ccccc1 | 22.6% (inactive) |
| O=C(O)/C=C/C=C/c1ccc(Cl)cc1 | 23.4% (inactive) |
| CSc1ccccc1C(C)(C)O | -2.55% (inactive) |
| CCCNc1ccc2c(c1)C(=O)c1ccccc1-2 | -1.1% (inactive) |
| C/C=C/C1OCC(C)(C)CO1 | 22.9% (inactive) |
| NC(=O)N=P(c1ccccc1)(c1ccccc1)c1ccccc1 | 12.6% (inactive) |
| COCCNC(c1ccccc1)C(O)c1ccccc1 (stereo not given) | -15.6% (inactive) |

| Structure (SMILES) | growth inhibition |
| --- | --- |
| CCOC(=O)N1C(=O)c2ccccc2C1=O | -13.2% (inactive) |
| COc1ccc(/C=C2\N=C(c3ccccc3)OC2=O)c(Br)c1OC(C)=O | 0.7% (inactive) |
| CCCCCCCCCCCCCCC(CCCCCCCCCCCCCC)c1ccccc1 | -1.25% (inactive) |
| Clc1ccc2nc[nH]c2c1 | 10.1% (inactive) |
| [N-]=[N+]=CC(=O)C1OC1c1ccc(Br)cc1 (stereo not given) | 15.3% (inactive) |
| O=C1NC2CCC(NC(=O)N1c1ccccc1)C1=C2C1 | -8.85% (inactive) |
| C=CS(=O)(=O)c1ccc(NC(=O)Nc2ccc(Cl)cc2)cc1 | 1.7% (inactive) |
| O=c1c2ccccc2n2nnc3ccc(NCCNCCO)c1c32 | 2.8% (inactive) |
| CCCCOC(=O)c1ccc(OC(=O)Nc2cccc(Cl)c2)cc1 | 2.3% (inactive) |
| CC(=O)OCC1OC(n2c(Br)nc3c(N)ncnc32)C(O)C1O (stereo not given) | -4.5% (inactive) |
| CC(=O)OC1/C=C(/C)CCC2OC2(C)CC2OC(=O)C3(CC3)C12 (stereo not given) | -20.5% (inactive) |
| NC(c1ccccc1)(c1ccccc1)c1ccccc1 | 2.9% (inactive) |
| Cc1cc(C(C)(C)C)nc(C(C)(C)C)c1 | 6.4% (inactive) |
| COc1ccc(N2C(=O)C3c4[nH]c5cccc(C)c5c4C4CCC(C(C)(C)C)CC4C3C2=O)cc1 (stereo not given) | -21.1% (inactive) |
| CCC(C)C(C(=O)OCCC[N+]1(C)CCCCC1)c1ccccc1 (stereo not given) | -6.75% (inactive) |
| COC(=O)[C@H]1C=C[C@H](OC2OC(COC(C)=O)C(OC(C)=O)C(OC(C)=O)C2OC(C)=O)n2c(=O)n(-c3ccccc3)c(=O)n21 (stereo not given in full) | 14% (inactive) |
| Cc1ccc(N2C(=O)CS/C2=C(\C#N)c2nc3ccccc3[nH]2)cc1 | -62% (inactive) |
| NC(=O)c1ccc[n+](CC(=O)Nc2ccccc2)c1 | 0.65% (inactive) |
| COc1ccc2c(-c3cc4ccccc4o3)cc(=O)oc2c1 | -16.9% (inactive) |
| CN(C)CCCNC(=O)N/N=C\c1cccc2ccccc12 | -24% (inactive) |

Source: PubChem BioAssay (NCI)
